This note sets out measurements from PubChem BioAssay (Tox21).

SMILES strings stand for the structures. Records with an inconclusive call do not appear. Calls of active or inactive are those of the source. Unless noted, calls come from the whole dose curve; as a rule, active = well fitted curve in the direction sought with a large enough effect in the repeat runs; inconclusive = weak or mixed curves; inactive = no such curve, though single readings can be large; an effect the other way counts as inactive or inconclusive.

Test [1] is described as follows: qHTS assay to identify small molecule agonists of the sonic hedgehog signaling (Shh) pathway (AID 1259368; calls by dose curve;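 note: NIH/3T3-derived 3T3Gli1-Luc cells carrying a stable Gli1-driven firefly luciferase reporter; series mostly up to about 92 µM; nearly all actives have a fitted effect of over 15% in size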). The method, boiled down:
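Quantitative high-throughput format using a Gli1-driven firefly luciferase reporter line derived from NIH/3T3 cells. After a 24 hr compound treatment at 37 C and 5% CO2, luminescence reported Gli1 response element activity.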

Test [2] can be described thus: qHTS assay to identify small molecule agonists of the androgen receptor (AR) signaling pathway in the presence of an antagonist - cell viability counter screen (AID 1259379).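 Note: MDA-kb2 human breast cancer cells carrying an MMTV luciferase reporter; series mostly up to about 92 µM; nearly all actives have a fitted effect of over 25% in size.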 The method, boiled down:
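Nilutamide-containing (3.0uM final) MDA-kb2 cultures, 3,000 cells/well, were treated with compounds across 15 concentrations. After 16 hr at 37C with no CO2, cell viability was determined by CellTiter-Fluor fluorescence in the luciferase assay wells.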

Test [3] is described as follows: qHTS assay to identify small molecule agonists of the estrogen receptor beta (ER-beta) signaling pathway - cell viability counter screen (AID 1259380). Note: nearly all actives have a fitted effect of over 30% in size. Note: potency is the fitted concentration of half-maximal effect. The method, boiled down:
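Steps: plate ER-beta-UAS-bla HEK293T cells, rest 6 hr; add compounds in DMSO; incubate 16 hr at 37C, 5% CO2; add FRET substrate 2 hr; add CellTiter-Glo, wait 30 min at room temperature; read luminescence.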

A short description of test [4]: qHTS assay to identify small molecule antagonists of the estrogen receptor beta (ER-beta) signaling pathway - cell viability counter screen (AID 1259382). Note: nearly all actives have a fitted effect of over 55% in size. Note: potency is the fitted concentration of half-maximal effect. The method, boiled down:
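Viability is scored by CellTiter-Glo luminescence (30 min, room temperature) in ER-beta-UAS-bla HEK293T wells already read for reporter fluorescence. Compound exposure lasts 16 hr at 37C alongside 1nM 17-beta-estradiol in charcoal-stripped serum medium.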

Test [5] can be described thus: qHTS assay to identify small molecule agonists or antagonists of the thyroid stimulating hormone receptor (TSHR) signaling pathway - wild type cell line counter screen (AID 1259384; calls by dose curve). The gist of the method:
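Wild-type HEK293 cells were plated 18 h at 37 C/5% CO2, pin-dosed with compound plus Ro20-1724 medium, held 30 min at room temperature, then given cAMP-d2 and anti-cAMP-cryptate; fluorescence was read after 1 h. Fifteen concentrations, triplicate.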

A short description of test [6]: qHTS assay to identify small molecule agonists of the estrogen receptor alpha (ER-alpha) signaling pathway in the presence of an antagonist - cell viability counter screen (AID 1259386).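 Note: series mostly up to about 92 µM; cells exposed to compounds for 22 h at 37 °C before the viability read; nearly all actives have a fitted effect of over 30% in size.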 The method, boiled down:
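In this counter screen, compound effects on VM7Luc4E2 viability were tested in the presence of the antagonist ICI-182,780 at 10.0nM final. Compounds were dosed at 15 concentrations, exposure lasted 22hr, and the CellTiter-Fluor signal was read.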

A short description of test [7]: qHTS assay to identify small molecule antagonists of the progesterone receptor (PR) signaling pathway - cell viability counter screen (AID 1346798). Note: series mostly up to about 92 µM; nearly all actives have a fitted effect of over 50% in size. The gist of the method: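 Measures cytotoxicity in parallel with the PR antagonist reporter read: HEK293T PR-UAS-bla cells get compound and R5020 for 16 hr, and remaining viable cells are quantified by CellTiter-Glo luminescence.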

The nature of test [8]: qHTS assay to identify small molecule agonists of the progesterone receptor (PR) signaling pathway - cell viability counter screen (AID 1346799; calls by dose curve; note: nearly all actives have a fitted effect of over 45% in size; note: potency is the fitted concentration of half-maximal effect). The gist of the method:
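Using the same plates as the PR reporter screen, HEK293T PR-UAS-bla cells received compounds for 16 hr at 37C and were then lysed with CellTiter-Glo; luminescence was read 30 min later at room temperature.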

Test [9] can be described thus: qHTS assay to identify small molecule antagonists of the TGF-beta/Smad signaling pathway - cell viability counter screen (AID 1346824). Note: nearly all actives have a fitted effect of over 50% in size. The gist of the method: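 SBE-bla HEK 293T cells were plated overnight at 37 C, then given compounds in DMSO plus TGF-beta1 (added as 0.25 ng/mL solution) for 5 hr. After the bla read, CellTiter-Glo was added to the same wells and luminescence read after 30 min at room temperature.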

A short description of test [10]: qHTS assay to identify small molecule agonists of the TGF-beta/Smad signaling pathway - cell viability counter screen (AID 1346829). Note: top concentration of the series differs between compounds; nearly all actives have a fitted effect of over 45% in size. The method, boiled down:
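Luminescence from CellTiter-Glo, read after a 30 min room-temperature incubation, gives cell viability of SBE-bla HEK 293T cells treated 5 hr with compounds at 37 C.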

The nature of test [11]: qHTS assay to identify small molecule agonists of the TGF-beta/Smad signaling pathway (AID 1346859; active = well fitted activation curve with a large enough effect in the signal ratio in the repeat runs, not every such curve was filed as active; the % refers to the signal ratio; note: series mostly up to about 77 µM). The gist of the method: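 Beta-lactamase reporter activity downstream of Smad binding elements was measured in stably transfected HEK 293T cells; compounds were incubated for 5 hr, substrate for 2 hr at room temperature.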
Test [12] addresses Thyrotropin-releasing hormone receptor (Homo sapiens) (UniProt P34981). The test can be described thus: qHTS assay to identify small molecule antagonists of the thyrotropin-releasing hormone receptor (TRHR) signaling pathway (AID 1346877; active = well fitted inhibition curve with a large enough effect in the repeat runs, not every such curve was filed as active; note: series mostly up to about 51 µM). The gist of the method: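 Kinetic fluorescence (3 min, 1 s resolution) following stimulation with TRH at 1 nM final; HEK293 cells bearing human TRHR; 5 min compound preincubation at RT; concentration-response over 15 points, triplicates.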

The target in test [13] is Estrogen receptor (Homo sapiens) (UniProt P03372). The test can be described thus: qHTS assay to identify small molecule agonists of the estrogen receptor alpha (ER-alpha) signaling pathway in the presence of an antagonist (AID 1259383; calls by dose curve; note: top concentration of the series differs between compounds; nearly all actives have a fitted effect of over 15% in size). The gist of the method:
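Readout was ERE-driven luciferase luminescence in VM7Luc4E2 cells, which express full-length ER-alpha endogenously. Compounds were tested at 15 concentrations for 22hr alongside 10.0nM ICI-182,780 (final concentration).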

In test [14] the target is Thyrotropin receptor (Homo sapiens) (UniProt P16473). The test can be described thus: qHTS assay to identify small molecule antagonists of the thyroid stimulating hormone receptor (TSHR) signaling pathway (AID 1259385; calls by dose curve; note: nearly all actives have a fitted effect of over 20% in size). The gist of the method:
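TSHR-HEK293 cells were plated and held 18 h at 37C/5% CO2, then given compound plus Ro20-1724 and stimulated with TSH at 1.5 ng/mL final. After 30 min at room temperature, cAMP was detected with cAMP-d2/anti-cAMP-cryptate (1 h) by fluorescence.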

In test [15] the target is Androgen receptor (Homo sapiens) (UniProt P10275). The test can be described thus: qHTS assay to identify small molecule agonists of the androgen receptor (AR) signaling pathway in the presence of an antagonist (AID 1259381; calls by dose curve; note: nearly all actives have a fitted effect of over 15% in size). The gist of the method: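 Reporter-gene luminescence from MDA-kb2 cells exposed 16hr at 37C (0% CO2) to 15-point compound titrations with 3.0uM final nilutamide as AR antagonist.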

The target in test [16] is Progesterone receptor (Homo sapiens) (UniProt P06401). The test can be described thus: qHTS assay to identify small molecule agonists of the progesterone receptor (PR) signaling pathway (AID 1346784; calls by dose curve; note: nearly all actives have a fitted effect of over 30% in size). The method, boiled down:
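Seed PR-UAS-bla HEK 293T cells (2% charcoal-stripped FBS), incubate 6 hr at 37C; add compounds in DMSO, 16 hr at 37C; add LiveBLAzer B/G substrate, 2 hr RT; read fluorescence intensity.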

Test [17] shares this target. The test can be described thus: qHTS assay to identify small molecule antagonists of the progesterone receptor (PR) signaling pathway (AID 1346795; active = well fitted inhibition curve with a large enough effect in the signal ratio in the repeat runs, not every such curve was filed as active; the % refers to the signal ratio). The method, boiled down:
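Screening used a GripTite HEK293T line with PR-responsive UAS-beta-lactamase. Cells were challenged with compound in the presence of 1 nM R5020 final for 16 hr at 37C; B/G FRET substrate, 2 hr room temperature, fluorescence.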

Sequence of Progesterone receptor (Homo sapiens) (P06401 whole entry, looked up): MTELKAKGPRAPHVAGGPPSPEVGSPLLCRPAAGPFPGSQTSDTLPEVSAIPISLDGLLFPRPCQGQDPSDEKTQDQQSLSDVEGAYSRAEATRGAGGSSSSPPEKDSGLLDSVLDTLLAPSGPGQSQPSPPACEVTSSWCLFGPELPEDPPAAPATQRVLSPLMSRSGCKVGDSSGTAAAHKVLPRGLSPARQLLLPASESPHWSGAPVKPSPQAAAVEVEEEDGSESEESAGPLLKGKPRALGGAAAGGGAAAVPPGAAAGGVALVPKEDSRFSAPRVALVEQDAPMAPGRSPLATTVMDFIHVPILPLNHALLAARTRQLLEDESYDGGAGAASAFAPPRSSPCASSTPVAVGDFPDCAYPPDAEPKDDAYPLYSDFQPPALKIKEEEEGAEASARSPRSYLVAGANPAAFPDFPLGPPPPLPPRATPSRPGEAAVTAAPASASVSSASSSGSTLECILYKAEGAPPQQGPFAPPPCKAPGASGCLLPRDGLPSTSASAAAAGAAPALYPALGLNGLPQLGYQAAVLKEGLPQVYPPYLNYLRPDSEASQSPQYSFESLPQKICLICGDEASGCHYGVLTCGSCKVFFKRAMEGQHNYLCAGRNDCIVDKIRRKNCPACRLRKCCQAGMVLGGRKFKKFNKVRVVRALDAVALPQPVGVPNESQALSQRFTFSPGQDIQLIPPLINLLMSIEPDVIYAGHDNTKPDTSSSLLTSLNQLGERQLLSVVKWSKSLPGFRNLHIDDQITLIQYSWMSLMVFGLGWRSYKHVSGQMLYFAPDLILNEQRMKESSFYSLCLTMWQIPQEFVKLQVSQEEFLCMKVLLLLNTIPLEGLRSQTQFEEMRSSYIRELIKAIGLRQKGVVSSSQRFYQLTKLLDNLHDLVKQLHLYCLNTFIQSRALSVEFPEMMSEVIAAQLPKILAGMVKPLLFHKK
Sequence of Thyrotropin receptor (Homo sapiens) (P16473 whole entry, looked up): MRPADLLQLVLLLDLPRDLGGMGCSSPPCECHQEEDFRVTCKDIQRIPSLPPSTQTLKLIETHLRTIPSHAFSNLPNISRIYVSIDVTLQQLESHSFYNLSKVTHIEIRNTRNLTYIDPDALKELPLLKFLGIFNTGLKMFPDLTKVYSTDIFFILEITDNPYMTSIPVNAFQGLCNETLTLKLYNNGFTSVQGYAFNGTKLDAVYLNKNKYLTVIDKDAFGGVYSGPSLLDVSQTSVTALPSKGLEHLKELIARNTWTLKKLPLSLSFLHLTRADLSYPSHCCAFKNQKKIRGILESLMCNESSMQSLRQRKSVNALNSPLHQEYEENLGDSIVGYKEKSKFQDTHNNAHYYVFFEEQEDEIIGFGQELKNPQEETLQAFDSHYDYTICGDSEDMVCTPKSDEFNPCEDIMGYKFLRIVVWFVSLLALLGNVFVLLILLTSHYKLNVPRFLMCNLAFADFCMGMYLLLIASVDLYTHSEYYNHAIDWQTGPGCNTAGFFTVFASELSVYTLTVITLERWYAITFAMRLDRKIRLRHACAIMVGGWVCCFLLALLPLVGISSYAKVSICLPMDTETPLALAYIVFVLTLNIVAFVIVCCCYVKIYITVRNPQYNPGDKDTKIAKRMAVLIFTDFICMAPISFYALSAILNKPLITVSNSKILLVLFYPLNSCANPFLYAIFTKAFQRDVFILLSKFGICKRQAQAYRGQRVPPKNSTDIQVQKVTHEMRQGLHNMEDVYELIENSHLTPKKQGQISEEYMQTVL
Sequence of Estrogen receptor (Homo sapiens) (P03372 whole entry, looked up): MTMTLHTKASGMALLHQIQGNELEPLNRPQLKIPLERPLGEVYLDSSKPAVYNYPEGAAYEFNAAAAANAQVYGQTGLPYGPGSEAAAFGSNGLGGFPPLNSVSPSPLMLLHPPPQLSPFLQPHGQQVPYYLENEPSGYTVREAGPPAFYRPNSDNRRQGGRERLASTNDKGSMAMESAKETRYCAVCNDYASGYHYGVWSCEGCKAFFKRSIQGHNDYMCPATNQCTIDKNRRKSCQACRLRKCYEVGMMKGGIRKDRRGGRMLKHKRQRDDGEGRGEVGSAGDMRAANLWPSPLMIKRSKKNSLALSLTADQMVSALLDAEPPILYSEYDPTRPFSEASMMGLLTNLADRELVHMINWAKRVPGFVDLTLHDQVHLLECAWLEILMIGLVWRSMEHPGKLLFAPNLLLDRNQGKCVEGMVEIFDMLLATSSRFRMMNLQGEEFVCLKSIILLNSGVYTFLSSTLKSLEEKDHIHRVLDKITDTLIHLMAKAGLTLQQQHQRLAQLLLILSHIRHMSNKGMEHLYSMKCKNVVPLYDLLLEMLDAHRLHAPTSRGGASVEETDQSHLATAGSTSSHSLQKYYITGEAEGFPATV
Sequence of Thyrotropin-releasing hormone receptor (Homo sapiens) (P34981 whole entry, looked up): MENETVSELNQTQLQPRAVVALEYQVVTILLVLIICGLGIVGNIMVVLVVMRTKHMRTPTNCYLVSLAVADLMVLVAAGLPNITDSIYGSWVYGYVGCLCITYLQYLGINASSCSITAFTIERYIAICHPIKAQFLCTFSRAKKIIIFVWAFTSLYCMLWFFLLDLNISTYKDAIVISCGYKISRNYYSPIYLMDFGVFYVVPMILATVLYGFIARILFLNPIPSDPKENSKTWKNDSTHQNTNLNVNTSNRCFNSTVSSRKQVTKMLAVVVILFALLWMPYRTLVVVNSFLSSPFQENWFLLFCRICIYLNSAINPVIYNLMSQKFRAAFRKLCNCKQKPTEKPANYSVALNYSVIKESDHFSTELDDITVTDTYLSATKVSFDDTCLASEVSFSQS
Sequence of Androgen receptor (Homo sapiens) (P10275 whole entry, looked up): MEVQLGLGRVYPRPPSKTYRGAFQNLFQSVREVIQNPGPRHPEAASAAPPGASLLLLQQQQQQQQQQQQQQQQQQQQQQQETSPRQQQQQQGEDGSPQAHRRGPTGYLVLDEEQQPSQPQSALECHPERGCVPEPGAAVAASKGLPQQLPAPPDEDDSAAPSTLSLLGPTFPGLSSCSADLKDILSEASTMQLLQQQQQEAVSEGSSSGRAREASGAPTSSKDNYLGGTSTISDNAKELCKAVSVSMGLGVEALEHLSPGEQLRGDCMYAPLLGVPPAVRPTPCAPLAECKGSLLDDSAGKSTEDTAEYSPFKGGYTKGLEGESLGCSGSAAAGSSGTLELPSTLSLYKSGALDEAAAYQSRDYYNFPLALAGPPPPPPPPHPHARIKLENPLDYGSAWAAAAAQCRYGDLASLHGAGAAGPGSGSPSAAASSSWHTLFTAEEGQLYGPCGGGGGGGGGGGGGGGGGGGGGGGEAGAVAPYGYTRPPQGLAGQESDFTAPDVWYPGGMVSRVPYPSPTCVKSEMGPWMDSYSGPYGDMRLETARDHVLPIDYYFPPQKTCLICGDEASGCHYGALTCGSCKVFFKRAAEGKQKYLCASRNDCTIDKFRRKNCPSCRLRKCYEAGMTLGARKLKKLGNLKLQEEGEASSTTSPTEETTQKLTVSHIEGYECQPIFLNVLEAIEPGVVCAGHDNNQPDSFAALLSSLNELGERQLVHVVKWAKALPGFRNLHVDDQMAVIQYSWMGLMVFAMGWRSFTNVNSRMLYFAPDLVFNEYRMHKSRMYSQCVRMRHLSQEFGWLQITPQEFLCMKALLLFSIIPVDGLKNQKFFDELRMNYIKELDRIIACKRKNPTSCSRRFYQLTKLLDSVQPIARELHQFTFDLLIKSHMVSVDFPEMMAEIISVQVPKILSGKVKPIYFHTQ

As for `O=C(O)CN1C(=O)c2cccc3cccc(c23)C1=O`, the Potency result in test [1], in test [2], in test [3], in test [4], in test [5] and in [6] was “inactive” in each case. Moreover, the Potency entry in test [7], in test [8], in test [10] and in test [11] was “inactive” throughout. In addition, the outcome in test [9] and in [12] was inactive.
For the compound `CCCCCCCCCCCSCC(=O)O`, the Potency result in test [1], in test [2], in [13], in test [5], in test [14] and in test [6] was “inactive” each time. For the same compound, the Potency entry in test [7], in test [10] and in test [11] was “inactive” each time. For the same compound, the results for the Potency in test [3], in test [4] and in test [8] were 27.3 µM (active), 24.3 µM (active) and 21.7 µM (active), respectively. The outcome in test [9] and in [12] was inactive.
On to `CCOC(=O)Oc1ccc(CCNC(=O)[C@H](CCSC)NC(C)=O)cc1OC(=O)OCC`, for which the Potency result in test [1], in test [2], in test [3], in test [15], in test [4] and in test [13] was “inactive” in each case. For the same compound, the Potency result in test [5], in [14], in [6], in test [16], in test [17] and in [7] was “inactive” each time. The Potency entry in test [8], in test [10] and in test [11] was “inactive” throughout. The compound was classed as inactive in test [9].
